Compounds with a hit are over-represented: about 2.2% of the library has one in this group of screens.
PvdQ acylase – blocks Pseudomonas aeruginosa PvdQ acylase activity; actives 0.063% (n = 340,000); purified PvdQ acylase, fluorescence plate reader; inhibition, % at 10 µM; in the data active = inhibition above about 30%, passing the limit was not always enough; inconclusive = no clear call, values can overlap the other calls;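 also: 0% = vehicle neutral wells and 100% = reference inhibitor wells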
DENV2 CPE rescue – protects cells from dengue virus 2 cytopathic effect; DENV2-infected cells, cytopathic effect rescue, plate reader; CPE inhibition, % at 9.99 µM; actives 1.7% (n = 350,000); in the data active = CPE inhibition above about 20%, passing the limit was not always enough; inconclusive = no clear call, values can overlap the other calls; tested in BHK-21 cells;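 also: 0% = median of neutral control wells and 100% = median of positive control wells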
PGC1a acetyl inh – PGC1a acetylation modulation, inhibitor mode. U2OS PGC1a acetylation, AlphaScreen anti-acetyl-lysine; with virally co-expressed GCN5 acetyltransferase. inhibition, % at 15.6 µM. actives 0.17% (n = 350,000). AID 651687;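 active = every replicate shows inhibition of at least 40%; inconclusive = mean inhibition at least 40% but some replicate below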;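 also: 0% = neutral control wells and 100% = positive control wells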
C2C12 statin – suppression of simvastatin myotoxicity; rescue of ATP level, % at 7.49 µM; AID 602340; C2C12 myotubes + simvastatin, ATP luminescence, 48 h; scaled: DMSO 0, geranylgeraniol control 100; actives 0.78% (n = 330,000);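 active = mean ATP rescue above about 67%, or every replicate alone reaching that limit, limit read from the data, passing the limit was not always enough; inconclusive = no clear call, values can overlap the other calls; inactive = mean under the limit and some replicate under it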;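 also: myotubes were challenged with 10 µM simvastatin during compound exposure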
miR-122 sensor – inhibitors of miR-122 in Huh7 cells; Huh7 miR-122 Renilla luciferase sensor, 48 h; neutral wells = 0, positive control = 100; AID 602342; actives 0.3% (n = 340,000); activation (reporter increase), % at 12.5 µM;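 active = mean replicate activation score at least 90 and every replicate individually at or above 90; inconclusive = only one of the two criteria met; inactive = neither criterion met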;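 also: higher luciferase means less miR-122 activity so hits act as miR-122 inhibitors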
Starred values were filed as active, the others as inactive; ? = inconclusive; / = no result shown; [ ] = dose if it differs, or a comment.

SMILES	PvdQ acylase	DENV2 CPE rescue	PGC1a acetyl inh	C2C12 statin	miR-122 sensor
C[C@@H]1CCCCO[C@@H](CN(C)CC2CCCCC2)[C@@H](C)CN([C@@H](C)CO)C(=O)c2cc(NC(=O)Nc3cccc4ccccc34)ccc2O1	/	7.2	-19.0	/	-31.0[16.7 µM]
COc1ccc([Si](C)(C)[C@H]2[C@H](CCO)O[C@@]3(C(=O)N(Cc4ccccc4)c4ccc(N5CCC5=O)cc43)[C@@H]2C)cc1	/	-3.8	5.5	/	/
O=C([C@H]1N[C@H]2c3ccc(-c4ccc(F)cc4)c(=O)n3C[C@H]2[C@@H]1CO)N1CCOCC1	/	-3.2	/	-15.1	3.7[16.7 µM]
C[C@@H]1CN([C@H](C)CO)C(=O)Cc2cc(NC(=O)CCCCCC(=O)Nc3ccccc3N)ccc2O[C@@H]1CN(C)Cc1ccc(Cl)c(Cl)c1	/	84.2*	2.7	84.9*	-8.6[16.7 µM]
CCCNC(=O)N(C)C[C@H]1Oc2ncc(C#CC3CCCCC3)cc2C(=O)N([C@H](C)CO)C[C@@H]1C	/	13.1	-11.2	14.0	23.6[16.7 µM]
CC(C)(C)c1ccc(/C=C(\c2nc3ccccc3[nH]2)S(=O)(=O)c2ccccc2)cc1	-14.4	/	-16.4	41.1	-3.2
CCCNC(=O)N1C[C@@H](C)[C@H](OC)CN(C)C(=O)c2ccc(NC(=O)CC)cc2OC[C@H]1C	/	-20.1	11.1	/	/
COc1ccc(S(=O)(=O)Nc2ccc3c(c2)C(=O)N([C@H](C)CO)C[C@@H](C)[C@H](CN(C)S(=O)(=O)c2ccccc2)OCCCC[C@H](C)O3)cc1	/	2.6	-6.0	/	/
O=C(C[C@H]1CC[C@H]2[C@@H](COC[C@@H](O)CN2CC2CCCCC2)O1)NCC1CC1	/	27.2*	-4.0	9.4	76.9[16.7 µM]
CCC(=O)N1C[C@H](C)[C@@H](OC)CN(C)C(=O)c2ccc(NC(=O)C3CC3)cc2OC[C@@H]1C	/	39.7*	-3.8	/	/
CCOc1ccc(Oc2nc(NCC(C)C)nc(N(C)C)n2)nn1	-5.7	/	-4.0	-6.5	3.5
Cc1noc(C)c1NC(=O)N(C)C[C@@H]1Oc2ccc(NC(=O)NC3CCCCC3)cc2C(=O)N([C@@H](C)CO)C[C@@H]1C	/	34.3*	6.1	27.5	-1.1[16.7 µM]
CCOc1cc(CNCc2ccncc2)cc(Br)c1OCc1ccccc1F	-10.6	/	4.5	112.5*	-13.3
C[C@@H]1CN([C@H](C)CO)C(=O)CCCn2nncc2CO[C@@H]1CN(C)S(=O)(=O)c1ccc(Oc2ccccc2)cc1	/	-12.7	-4.9	-1.7	-8.3
Cc1noc(C)c1NC(=O)N(C)C[C@@H]1Oc2ccc(NS(=O)(=O)c3c(C)noc3C)cc2CC(=O)N([C@H](C)CO)C[C@@H]1C	/	-8.6	10.2	-20.6	2.9[16.7 µM]
CCOc1ccc(C(=O)Nc2ccc(CN3CCOCC3)cc2)cc1Br	7.0	37.1*	5.6	-9.4	-4.9
COc1ccc(NC(=O)N(C)C[C@@H]2OCCCC[C@@H](C)Oc3ccc(NS(=O)(=O)c4ccccc4)cc3C(=O)N([C@H](C)CO)C[C@@H]2C)cc1	/	-1.8	5.5	/	3.7[16.7 µM]
Cc1noc(C)c1NC(=O)Nc1ccc2c(c1)C(=O)N([C@@H](C)CO)C[C@H](C)[C@H](CN(C)C(=O)NC1CCCCC1)OCCCC[C@@H](C)O2	/	28.8*	-6.4	/	-0.3[16.7 µM]
O=C([C@@H]1[C@@H](CO)[C@@H]2Cn3c(cccc3=O)[C@H]1N2CC1CCCCC1)N1CCOCC1	/	4.9	/	-0.4	/
c1ccc2oc(-c3ccc4nc[nH]c4c3)nc2c1	-30.7	/	-2.6	-1.1	4.1
COc1ccc(CNC(=O)C[C@@H]2C=C[C@H](NC(=O)c3cccc(F)c3)[C@H](CO)O2)cc1	/	18.4	-1.2	2.2	/
Nc1nc2ccc(-c3nc4ccccc4o3)cc2s1	-22.8	/	-3.6	75.1*	-4.3
CCCN(C[C@H]1[C@H](c2ccccc2)[C@@H](CO)N1C(C)=O)C(=O)NC(C)C	/	7.1	3.6	-8.3	7.1[16.7 µM]
CCCNC(=O)Nc1ccc2c(c1)OC[C@@H](C)N(C(=O)C1CCC1)C[C@@H](C)[C@@H](OC)CN(C)C2=O	/	-10.8	/	-1.6	-3.8[16.7 µM]
Cc1nnc(SCC(=O)NCc2ccccc2)n1-c1ccccc1	-15.5	/	5.8	103.4*	-1.7
SMILES	PvdQ acylase	DENV2 CPE rescue	PGC1a acetyl inh	C2C12 statin	miR-122 sensor
COc1ccccc1CNC(=O)CSc1nc(-c2ccccc2)cn1N	4.1	/	-3.0	-4.5	-0.8
Cc1nc2ccc(C(=O)NC(C)(C)C)cn2c1N(C)C(=O)CCc1ccccc1	/	34.5*	/	7.9	2.2
Cc1ccc(SCCN2CCC(NC(=O)OCc3ccccc3)CCC2=O)cc1 (stereo not given)	-10.5	32.3*	-12.5	8.8	-4.4
C[C@H](CO)N1C[C@H](C)[C@H](CN(C)Cc2ccc(C(=O)O)cc2)OCc2ccccc2-c2ccccc2C1=O	/	9.0	7.7	-22.1	/
COc1ccc(CN(C)C[C@H]2OCCCC[C@H](C)Oc3ccc(N(C)C)cc3C(=O)N([C@@H](C)CO)C[C@@H]2C)cc1	/	14.8	-24.7	40.9	2.6[16.7 µM]
COc1cc(C(=O)Nc2cccc3ncccc23)cc(OC)c1OC	-8.9	/	-8.0	92.3*	-0.1
Cc1ccc(Cc2nnc3n(-c4ccccc4)nc(C(=O)c4ccccc4)n3c2=O)cc1	-8.7	/	2.1	90.8*	-5.2
C[C@H](CO)N1C[C@H](C)[C@H](CN(C)C(=O)c2ccccc2)Oc2cc(C3=CCCC3)ccc2S1(=O)=O	/	27.3*	-4.5	-3.2	2.7[16.7 µM]
CN(C)C(=O)[C@@H]1[C@@H](CO)[C@@H]2Cn3c(ccc(C4=CCCCC4)c3=O)[C@@H]2N1C(=O)c1ccccc1F	/	3.9	/	4.9	12.2[16.7 µM]
C[C@@H]1CCCCO[C@@H](CN(C)CC2CCCCC2)[C@@H](C)CN([C@@H](C)CO)C(=O)c2cc(NC(=O)CCC(F)(F)F)ccc2O1	/	29.9*	-6.7	/	29.1[16.7 µM]
O=C(Cc1ccccn1)NCC[C@@H]1CC[C@@H](NC(=O)c2ccccc2F)[C@H](CO)O1	/	-0.8	-3.1	-7.6	/
C[C@@H]1CCCCO[C@@H](CN(C)Cc2ccccc2)[C@H](C)CN([C@@H](C)CO)C(=O)c2cc(NC(=O)Nc3ccc4c(c3)OCO4)ccc2O1	/	1.7	0.3	38.9	10.6[16.7 µM]
Cc1oc(/N=C/c2ccccc2)c(C#N)c1C	-15.4	22.5*	/	-2.1	/
Cc1cc(-c2onc(C)c2C(=O)Oc2ccc(Cl)cc2)no1	-14.2	72.6*	-5.5	3.8	/
CCN(C[C@H]1N[C@@](CC)(C(=O)OC)[C@H]2C(=O)N(C)C(=O)[C@@H]12)S(=O)(=O)c1ccc(OC)cc1	-11.6	25.9*	0.8	3.9	0.2
Fc1ccc(CSc2nnc(CN3CCOCC3)n2-c2ccccc2)c(Cl)c1	-15.4	/	-3.7	102.7*	2.9
Cc1ccc(Cl)cc1N1CCN(CC(O)COC(C)C)CC1 (stereo not given)	-0.6	32.6*	-2.9	-1.3	9.6
CC1(C(=O)NS(=O)(=O)c2ccccc2Cl)CCN1C(=O)c1ccco1 (stereo not given)	/	22.3*	-2.6	-0.7	-2.6
CCOc1ccccc1CNS(=O)(=O)c1cc(-c2cc(C)no2)ccc1OC	-5.7	-0.5	-21.0	-1.9	52.6
C[C@@H]1CN([C@H](C)CO)C(=O)c2cccc(N(C)C)c2O[C@H]1CN(C)Cc1ccncc1	/	20.2*	8.6	7.9	6.3[16.7 µM]
CC1(C(=O)Nc2ccc3c(c2)OCCO3)CCC(=O)N1CCOc1ccccc1 (stereo not given)	/	-2.1	-3.9	29.7	4.8
COCC(=O)Nc1ccc2c(c1)C(=O)N(C)C[C@@H](OC)[C@@H](C)CN(C(=O)CC1CC1)[C@@H](C)CO2	/	-4.5	1.7	10.0	7.3[16.7 µM]
